37 molecules from ChEMBL document CHEMBL3433997, “St. Jude Leishmania screening dataset” (2016) can be followed below.

What all share (type): functional
The target in assay [1] is Solute carrier family 2, facilitated glucose transporter member 1 (Homo sapiens) (UniProt P11166). The experiment in a line: ST_JUDE_LEISH: Cytotoxicity at 2uM final concentration against transgenic Leishmania Mexicana promastigotes LmGLUT1 that are glucose transport deficient and complemented with the human glucose transporter GLUT1. Activity is measured by DNA content using SYBR green in vitro.
Sequence of Solute carrier family 2, facilitated glucose transporter member 1 (Homo sapiens) (P11166 whole entry): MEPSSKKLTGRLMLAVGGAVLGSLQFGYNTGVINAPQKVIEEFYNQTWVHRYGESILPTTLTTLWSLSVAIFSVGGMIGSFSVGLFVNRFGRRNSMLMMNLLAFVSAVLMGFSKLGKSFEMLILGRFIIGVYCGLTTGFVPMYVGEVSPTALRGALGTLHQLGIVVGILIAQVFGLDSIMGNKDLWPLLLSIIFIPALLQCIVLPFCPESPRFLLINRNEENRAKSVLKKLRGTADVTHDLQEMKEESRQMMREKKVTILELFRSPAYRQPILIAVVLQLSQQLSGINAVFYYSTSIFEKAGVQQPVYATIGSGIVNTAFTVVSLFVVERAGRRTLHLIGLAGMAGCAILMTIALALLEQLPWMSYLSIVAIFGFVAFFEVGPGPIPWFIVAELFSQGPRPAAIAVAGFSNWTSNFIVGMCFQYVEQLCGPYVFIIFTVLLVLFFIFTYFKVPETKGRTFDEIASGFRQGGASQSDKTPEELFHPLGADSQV

In assay [2] the target is Hexose transporter 1 (Plasmodium falciparum) (UniProt O97467). As to the kind of experiment: ST_JUDE_LEISH: Cytotoxicity at 2uM final concentration against transgenic Leishmania Mexicana promastigotes LmPfHT that are glucose transport deficient and complemented with the Plasmodium falciparum hexose transporter. Activity is measured by DNA content using SYBR green in vitro.

Assay [3] addresses Glucose transporter (Leishmania mexicana) (UniProt O61059). The experiment in a line: ST_JUDE_LEISH: Cytotoxicity at 2uM final concentration against transgenic Leishmania Mexicana promastigotes LmGT2 that are glucose transport deficient and complemented with the L. Mexicana glucose transporter 2. Activity is measured by DNA content using SYBR green in vitro.

For orientation: inhibition means the change of the read-out against control, counted positive when it falls. For `Cc1ccc(NCc2cccc(F)c2)cc1S(=O)(=O)N[C@@H]1CCN(C#N)C1`, the inhibition amounted to 7.1% in assay [1], 3.53% in assay [2] and 1.18% in assay [3].

Regarding `CCSc1ccccc1COc1c(C)nc(N)nc1N`, the inhibition in assay [1] is 6.84%; in assay [2], 6.09%; in assay [3], 2.41%.

Regarding `CCOc1cc(NCCCNc2ncc([N+](=O)[O-])cc2C)nc2ccccc12`, the inhibition in assay [1] was 1.72%; in assay [2] it was -1.69%; in assay [3] it was 0.83%.

Turning to `CC1SC(=S)NC1C(=O)O` (stereo unspecified), the inhibition is -1.93% in assay [1], 0.57% in assay [2] and 0.24% in assay [3].

Turning to `Nc1nc(N)c2cc(C#Cc3ccc(-c4ccccc4)cc3)ccc2n1`, the inhibition turned out to be 4.53% in assay [1], 10.9% in assay [2] and 2.06% in assay [3].

Turning to `O=C(C=Cc1cn(-c2ccccc2)nc1-c1cccs1)N1CCN(c2ccncc2)CC1`, the inhibition in assay [1] was 1.81%; in assay [2], 0.46%; in assay [3], -3.76%.

Consider `C=CCc1ccccc1OCC(O)CN(C1CCCCC1)C1CCCCC1` (stereo unspecified), for which the inhibition in assay [1] is -1.79%; in assay [2] it was -2.31%; in assay [3], 5.77%.

For the molecule `COc1ccc2ncc(F)c(CCN3C4CCC3CC(NCc3cc5c(cn3)OCS5)C4)c2n1` (stereo unspecified), the values for the inhibition in assay [1], in assay [2] and in assay [3] were 32.5%, 41.5% and 64.1%, respectively.

Consider `CCOc1cc(C(=O)NCCN2CCCCC2)ccc1-c1nc2cc(Cl)ccc2[nH]1`, for which the inhibition stood at 1.06% in assay [1], 1.42% in assay [2] and 2.06% in assay [3].

`CCCNCc1ccc(-c2ccc(CN(CCOC)C(=O)c3cccc(C#N)c3)cc2)nc1`: the inhibition in assay [1] came out at 1.66%; in assay [2] it was 1.45%; in assay [3] it was 3.74%.

Turning to `COc1cc2c(C3CCN(CC4CCC(NC(=O)/C=C/c5ccc(Cl)c(Cl)c5)CC4)CC3)c[nH]c2cn1` (stereo unspecified), the figures for the inhibition in assay [1], in assay [2] and in assay [3] were 9.19%, 8.02% and 7.96%, respectively.

Consider `O=C(Nc1ccc(-c2nc3ccccc3[nH]2)cc1)c1cnc(Cl)c(Cl)c1`, for which the inhibition in assay [1] is 0.44%; in assay [2], -0.34%; in assay [3] it was 2.62%.

`CCOc1ccc2nc(N(CCCn3ccnc3)C(=O)C=Cc3cccs3)sc2c1`: the inhibition in assay [1] was 3.54%; in assay [2], 2.73%; in assay [3], -8.76%.

`CCNc1cc(C)nc(Nc2ccc(NC(=O)c3ccccc3Cl)cc2)n1`: the inhibition in assay [1] is 6.51%; in assay [2] it was 8.33%; in assay [3], 5.34%.

`O=C(NC1CCCCC1)N(Cc1ccc(-c2ccc(CNCc3ccc4c(c3)OCO4)cc2)cc1)C1CCN(Cc2ccccc2)CC1`: the inhibition worked out at 2.03% in assay [1], 1.63% in assay [2] and 1.56% in assay [3].

In the case of `Cc1nc(N)nc(N)c1Oc1cccc(Cl)c1`, the inhibition in assay [1] stood at 3.72%; in assay [2], 0.81%; in assay [3], 0.35%.

Regarding `CCOC(=O)c1ccc(NC(=O)Nc2ccc(-c3cccc(-c4nc5ccccc5[nH]4)c3)cc2)cc1`, the inhibition in assay [1] was determined as 6.03%; in assay [2], 4.66%; in assay [3], 1.68%.

`COc1ccc(C=NN=c2cc[nH]c3ccccc23)c2ccccc12`: the inhibition in assay [1] was determined as 2.52%; in assay [2], 7.49%; in assay [3] it was 5.88%.

With `Cn1c2c(c3ccccc31)CN(CCC1(c3ccc(Cl)c(Cl)c3)CN(C(=O)Cc3ccccc3)CCO1)CC2` (stereo unspecified), the inhibition was 2.23% in assay [1], 3.84% in assay [2] and -1.01% in assay [3].

As to `O=[N+]([O-])c1cc(/C=N/Nc2nc3ccccc3[nH]2)ccc1O`, the inhibition in assay [1] came out at 8.03%; in assay [2], 8.49%; in assay [3], 4.27%.

Turning to `Clc1ccc2c(NCCNc3ccnc4cc(Cl)ccc34)ccnc2c1`, the inhibition in assay [1] is -0.52%; in assay [2], -2.22%; in assay [3] it was -0.13%.

`O=C(NCCCCCN1CCCN(C(=O)Nc2ccc(Cl)c(C(F)(F)F)c2)CC1)C1CC1c1ccc(Cl)c(Cl)c1` (stereo unspecified): the inhibition in assay [1] turned out to be 2.42%; in assay [2] it was 0.79%; in assay [3], 0.24%.

Turning to `COc1ccc(CCN(C)CCOc2ccc(NC(=O)c3cc(SC)cc4c(=O)c5ccccc5[nH]c34)cc2)cc1OC`, the results for the inhibition in assay [1], in assay [2] and in assay [3] were 4.06%, 3.15% and 2.82%, respectively.

As to `COc1ccc2nc(C)cc(Nc3ccc(Oc4ccc5ccccc5c4)c(Cl)c3)c2c1`, the inhibition in assay [1] amounted to 7.14%; in assay [2] it was 7.63%; in assay [3], 1.45%.

For the molecule `O=C(Nc1ccc(Cl)cc1Cl)NC1CCN(CCCCCNC(=O)C2CC2c2ccc(Cl)c(Cl)c2)CC1` (stereo unspecified), the inhibition was 10.1% in assay [1], 11.3% in assay [2] and 9.23% in assay [3].

As for `O=C(Nc1cccc(-c2cccc(-c3nc4ccccc4[nH]3)c2)c1)c1ccncc1`, the inhibition in assay [1] came to 4.03%; in assay [2] it was 4.7%; in assay [3], 0.44%.

On to `Fc1ccc2[nH]c(-c3cccc(-c4ccc(CN5CCN(c6ccncc6)CC5)cc4)c3)nc2c1`, for which the inhibition in assay [1] was 0.76%; in assay [2], 1.36%; in assay [3] it was 0.8%.

In the case of `O=C(CCN1C(=O)c2ccccc2C1=O)N1CCN(CC=Cc2ccccc2)CC1`, the inhibition in assay [1] is -1.54%; in assay [2], -1.32%; in assay [3], -1.76%.

In the case of `Cc1ccc(O)cc1Nc1ccnc2cc(-c3ccccn3)ccc12`, the values for the inhibition in assay [1], in assay [2] and in assay [3] were 5.99%, 4.26% and 3.28%, respectively.

Consider `O=C(CN1CCCCC1)Nc1ccc(Nc2nccc(NCC(O)c3ccccc3)n2)cc1` (stereo unspecified), for which the inhibition in assay [1] is 11.7%; in assay [2], 9.59%; in assay [3], 7.17%.

As to `CC(C)(C)c1ccc(NC(=O)c2cccc(CN3CCCN(Cc4cccc(C#N)c4)CC3)c2)cc1`, the figures for the inhibition in assay [1], in assay [2] and in assay [3] were 5.1%, 1.26% and 0.63%, respectively.

`COc1ccccc1Cn1ccnc1SCC(=O)Nc1cc(C(F)(F)F)ccc1Cl`: the figures for the inhibition in assay [1], in assay [2] and in assay [3] were -2.21%, -2.15% and -1.55%, respectively.

On to `CCC[C@@H]([C@@H](CC1CCCCC1)C(=O)N[C@@H](CCOC(=O)NCC)C(=O)Nc1nccs1)N(O)C=O`, for which the inhibition in assay [1] stood at 8.61%; in assay [2], 10.3%; in assay [3], 9.7%.

On to `Nc1nc2c(ncn2OC[C@H]2COP(=O)(O)CO2)c(=O)[nH]1`, for which the inhibition in assay [1] is -2.05%; in assay [2], 0.55%; in assay [3], -1.54%.

For the molecule `CCOc1ccc2[nH]c(C)cc(=NN=Cc3ccc(Cl)cc3)c2c1`, the inhibition is -0.27% in assay [1], 0.45% in assay [2] and -1.27% in assay [3].

`S=C(NCCN1CCOCC1)Nc1ccccc1`: the inhibition is -1.94% in assay [1], 0.47% in assay [2] and 0.17% in assay [3].

For `NC(=O)c1cccc(C(=O)Nc2ccc(-c3cccc(-c4nc5cc(C(F)(F)F)ccc5[nH]4)c3)cc2)c1`, the values for the inhibition in assay [1], in assay [2] and in assay [3] were 0.39%, -0.82% and -2.19%, respectively.
